Inconclusive results are not listed. Calls of active or inactive are those of the source. Calls come from the whole dose curve; as a rule, active = well fitted curve in the direction sought with a large enough effect; inconclusive = small, poorly fitted or top-dose-only effect, or another doubt; inactive = no such curve, though single readings can be large; an effect the other way counts as inactive or inconclusive.
Columns and labels:
HaCat [1] = test: Cytotoxic Profiling of Annotated Libraries Using Quantitative High-Throughput Screening (AID 1296008); details: Five cell lines viability, CellTiter-Glo ATP luminescence, 48-72 h; max response: active compounds read low; note: nearly all actives have a fitted effect of over 60% in size
Outline: (§1)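 Cytotoxicity was measured as CellTiter-Glo ATP luminescence, read after 10 min at room temperature. Compound treatment of the cells lasted 48 or 72 hr at 37 degrees Celsius in a qHTS format.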

NIH3T3 [2] = test: as above; details: Five cell lines viability, CellTiter-Glo ATP luminescence, 48-72 h; max response: active compounds read low
Outline: as §1

HACAT [3] = test: qHTS assay to identify novel small-molecules to repurpose for Merkel cell carcinoma treatment (AID 1296009); details: MCC and control cell lines, CellTiter-Glo viability, 72 h; at 44.8 µM (top of the series) unless noted; note: nearly all actives have a fitted effect of over 60% in size
Outline: (§2)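 Cell viability, measured as CellTiter-Glo luminescence, was normalized between DMSO and no-cell wells. The cells had been exposed to 8- or 11-point compound dilutions for 72 hr at 37 degree celsius.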

HEK293T [4] = test: as above; details: MCC and control cell lines, CellTiter-Glo viability, 72 h; at 44.8 µM (top of the series) unless noted
Outline: as §2

MCC-13 = test: as above; details: MCC and control cell lines, CellTiter-Glo viability, 72 h; series mostly up to 46 µM
Outline: as §2

MCC-26 = test: as above; details: MCC and control cell lines, CellTiter-Glo viability, 72 h; series mostly up to 46 µM
Outline: as §2

MKL-1 = test: as above; details: MCC and control cell lines, CellTiter-Glo viability, 72 h; series mostly up to 46 µM
Outline: as §2

MKL-2 = test: as above; details: MCC and control cell lines, CellTiter-Glo viability, 72 h; series mostly up to 46 µM
Outline: as §2

UISO = test: as above; details: MCC and control cell lines, CellTiter-Glo viability, 72 h; series mostly up to 46 µM
Outline: as §2

WaGa = test: as above; details: MCC and control cell lines, CellTiter-Glo viability, 72 h; series mostly up to 46 µM
Outline: as §2

C33A = test: Primary qHTS to identify gynecologic anti-cancer compounds using libraries of approved drugs and bioactive compounds (AID 1345084); details: Gynecologic cancer cell panel viability, ATPlite luminescence, 48 h; series mostly up to 57.5 µM; note: nearly all actives have a fitted effect of over 55% in size
Outline: (§3)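 Cell viability after 48 h drug treatment, ATPlite luminescence readout; five doses.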

CAOV3 = test: as above; details: Gynecologic cancer cell panel viability, ATPlite luminescence, 48 h; series mostly up to 57.5 µM
Outline: as §3

CASKI = test: as above; details: Gynecologic cancer cell panel viability, ATPlite luminescence, 48 h; series mostly up to 57.5 µM
Outline: as §3

Es-2 = test: as above; details: Gynecologic cancer cell panel viability, ATPlite luminescence, 48 h; series mostly up to 57.5 µM
Outline: as §3

HeLa = test: as above; details: Gynecologic cancer cell panel viability, ATPlite luminescence, 48 h; series mostly up to 57.5 µM
Outline: as §3

Hek293T [5] = test: as above; details: Gynecologic cancer cell panel viability, ATPlite luminescence, 48 h, control line for the selectivity index; series mostly up to 57.5 µM
Outline: as §3

JEG-3 = test: as above; details: Gynecologic cancer cell panel viability, ATPlite luminescence, 48 h; series mostly up to 57.5 µM
Outline: as §3

OV90 = test: as above; details: Gynecologic cancer cell panel viability, ATPlite luminescence, 48 h; series mostly up to 57.5 µM
Outline: as §3

NIH3T3 [6] = test: qHTS assay to identify novel small-molecules to repurpose for Merkel cell carcinoma treatment (AID 1296009); details: MCC and control cell lines, CellTiter-Glo viability, 72 h; at 44.8 µM (top of the series) unless noted; note: nearly all actives have a fitted effect of over 60% in size
Outline: as §2
% is set by controls: 0 for no effect and ±100 for the full control effect.

CC(NC(CCc1ccccc1)C(=O)O)C(=O)N1C(=O)N(C)CC1C(=O)O (centres undefined)
inactive: outcome (HaCat [1]) | max response (NIH3T3 [2]) -5.8% | outcome (HACAT [3]) | outcome (HEK293T [4]) | Potency (MCC-13) | Potency (MCC-26) | Potency (MKL-1) | Potency (MKL-2) | Potency (UISO) | Potency (WaGa) | Potency (C33A) | Potency (CAOV3) | Potency (CASKI) | Potency (Es-2) | Potency (HeLa) | Potency (Hek293T [5]) | Potency (JEG-3) | Potency (OV90)

CCCC(=O)Nc1ccc(O)c(C(C)=O)c1
inactive: outcome (HaCat [1]) | max response (NIH3T3 [2]) 3.73% | outcome (HACAT [3]) | outcome (HEK293T [4]) | Potency (MCC-13) | Potency (MCC-26) | Potency (MKL-1) | Potency (MKL-2) | Potency (UISO) | Potency (WaGa) | Potency (C33A) | Potency (CAOV3) | Potency (CASKI) | Potency (Es-2) | Potency (HeLa) | Potency (Hek293T [5]) | Potency (JEG-3) | Potency (OV90)

OC1(c2ccc(Cl)cc2)CCNCC1
inactive: outcome (HaCat [1]) | max response (NIH3T3 [2]) -2.06% | outcome (HACAT [3]) | outcome (HEK293T [4]) | Potency (MCC-13) | Potency (MCC-26) | Potency (MKL-1) | Potency (MKL-2) | Potency (UISO) | Potency (WaGa) | Potency (C33A) | Potency (CAOV3) | Potency (CASKI) | Potency (Es-2) | Potency (HeLa) | Potency (Hek293T [5]) | Potency (JEG-3) | Potency (OV90)

COC(=O)/C=C\C(=O)OC
inactive: outcome (HaCat [1]) | outcome (NIH3T3 [2]) | outcome (HACAT [3]) | outcome (HEK293T [4]) | Potency (MCC-13) | Potency (MCC-26) | Potency (MKL-1) | Potency (MKL-2) | outcome (NIH3T3 [6]) | Potency (UISO) | Potency (WaGa) | Potency (C33A) | Potency (CAOV3) | Potency (CASKI) | Potency (Es-2) | Potency (HeLa) | Potency (Hek293T [5]) | Potency (JEG-3) | Potency (OV90)

Cc1ccc(-c2ccccc2C#N)cc1
inactive: outcome (HaCat [1]) | max response (NIH3T3 [2]) 3.01% | outcome (HACAT [3]) | outcome (HEK293T [4]) | Potency (MCC-13) | Potency (MCC-26) | Potency (MKL-1) | Potency (MKL-2) | Potency (UISO) | Potency (WaGa) | Potency (C33A) | Potency (CAOV3) | Potency (CASKI) | Potency (Es-2) | Potency (HeLa) | Potency (Hek293T [5]) | Potency (JEG-3) | Potency (OV90)

NS(=O)(=O)c1cc(C(=O)NN2C[C@H]3[C@H]4CCC(C4)[C@H]3C2)ccc1Cl
inactive: outcome (HaCat [1]) | outcome (NIH3T3 [2]) | outcome (HACAT [3]) | Potency (MCC-13) | Potency (MCC-26) | Potency (MKL-1) | Potency (MKL-2) | outcome (NIH3T3 [6]) | Potency (UISO) | Potency (WaGa) | Potency (C33A) | Potency (CAOV3) | Potency (CASKI) | Potency (Es-2) | Potency (HeLa) | Potency (Hek293T [5]) | Potency (JEG-3) | Potency (OV90)

Cc1c(N)cccc1C(F)(F)F
inactive: outcome (HaCat [1]) | max response (NIH3T3 [2]) -0.97% | outcome (HACAT [3]) | outcome (HEK293T [4]) | Potency (MCC-13) | Potency (MCC-26) | Potency (MKL-1) | Potency (MKL-2) | Potency (UISO) | Potency (WaGa) | Potency (C33A) | Potency (CAOV3) | Potency (CASKI) | Potency (Es-2) | Potency (HeLa) | Potency (Hek293T [5]) | Potency (JEG-3) | Potency (OV90)

O=C(CCCl)NCc1ccccc1
inactive: outcome (HaCat [1]) | outcome (NIH3T3 [2]) | outcome (HACAT [3]) | Potency (MCC-13) | Potency (MCC-26) | Potency (MKL-1) | Potency (MKL-2) | outcome (NIH3T3 [6]) | Potency (UISO) | Potency (WaGa) | Potency (C33A) | Potency (CAOV3) | Potency (CASKI) | Potency (Es-2) | Potency (HeLa) | Potency (Hek293T [5]) | Potency (JEG-3) | Potency (OV90)

CCCc1ncc(C(=O)O)s1
inactive: outcome (HaCat [1]) | outcome (NIH3T3 [2]) | outcome (HACAT [3]) | Potency (MCC-13) | Potency (MCC-26) | Potency (MKL-1) | Potency (MKL-2) | outcome (NIH3T3 [6]) | Potency (UISO) | Potency (WaGa) | Potency (C33A) | Potency (CAOV3) | Potency (CASKI) | Potency (Es-2) | Potency (HeLa) | Potency (Hek293T [5]) | Potency (JEG-3) | Potency (OV90)

COc1ccc2nc(SCc3ncc(C)c(OC)c3C)[nH]c2c1
inactive: outcome (HaCat [1]) | outcome (NIH3T3 [2]) | outcome (HACAT [3]) | Potency (MCC-13) | Potency (MCC-26) | Potency (MKL-1) | Potency (MKL-2) | outcome (NIH3T3 [6]) | Potency (UISO) | Potency (WaGa) | Potency (C33A) | Potency (CAOV3) | Potency (CASKI) | Potency (Es-2) | Potency (HeLa) | Potency (Hek293T [5]) | Potency (JEG-3) | Potency (OV90)

COc1cc2c(cc1OC)C(=O)CC2
inactive: outcome (HaCat [1]) | outcome (NIH3T3 [2]) | outcome (HACAT [3]) | Potency (MCC-13) | Potency (MCC-26) | Potency (MKL-1) | Potency (MKL-2) | outcome (NIH3T3 [6]) | Potency (UISO) | Potency (WaGa) | Potency (C33A) | Potency (CAOV3) | Potency (CASKI) | Potency (Es-2) | Potency (HeLa) | Potency (Hek293T [5]) | Potency (JEG-3) | Potency (OV90)

Cc1cc(O)c(C)c(C)c1O
inactive: outcome (HaCat [1]) | outcome (NIH3T3 [2]) | outcome (HACAT [3]) | outcome (HEK293T [4]) | Potency (MCC-13) | Potency (MCC-26) | Potency (MKL-1) | Potency (MKL-2) | outcome (NIH3T3 [6]) | Potency (WaGa) | Potency (C33A) | Potency (CAOV3) | Potency (CASKI) | Potency (Es-2) | Potency (HeLa) | Potency (Hek293T [5]) | Potency (JEG-3) | Potency (OV90)

CCN(CC)C(=O)C1CN2CCc3cc(OC)c(OC)cc3C2CC1OC(C)=O (centres undefined)
inactive: outcome (HaCat [1]) | max response (NIH3T3 [2]) -5.34% | outcome (HACAT [3]) | outcome (HEK293T [4]) | Potency (MCC-13) | Potency (MCC-26) | Potency (MKL-1) | Potency (MKL-2) | Potency (UISO) | Potency (WaGa) | Potency (C33A) | Potency (CAOV3) | Potency (CASKI) | Potency (Es-2) | Potency (HeLa) | Potency (Hek293T [5]) | Potency (JEG-3) | Potency (OV90)

Cc1ccc(C(C)OC(=O)C2(C)CCC(C(=O)O)C2(C)C)cc1 (centres undefined)
inactive: outcome (HaCat [1]) | outcome (NIH3T3 [2]) | outcome (HACAT [3]) | outcome (HEK293T [4]) | Potency (MCC-13) | Potency (MCC-26) | Potency (MKL-1) | Potency (MKL-2) | outcome (NIH3T3 [6]) | Potency (UISO) | Potency (WaGa) | Potency (C33A) | Potency (CAOV3) | Potency (CASKI) | Potency (Es-2) | Potency (HeLa) | Potency (Hek293T [5]) | Potency (JEG-3) | Potency (OV90)

— PubChem BioAssay (NCATS)
